Calls of active or inactive are those of the source.
Key:
[1] = test system: Plasmodium falciparum Sir2 (PF13_0152, Sir2A); test: Plasmodium falciparum Sir2A binding compounds – biochemical, small-molecule microarray, 635 nm fluorescence, primary screen (AID 1098); details: fluorescence 635 nm, higher = more signal;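 also: score merges spot fluorescence intensity with its signal-to-noise ratio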
[2] = probe aDKK1 binding to arrayed compounds – biochemical, biotinylated probe, 635/667 nm fluorescence, primary screen (AID 1099); details: small-molecule microarray, higher = more signal;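 also: score merges 667nm spot fluorescence with signal to noise across triplicate slides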
[3] = probe aCHRDL2 binding to arrayed compounds – biochemical, biotinylated probe, 635/667 nm fluorescence, primary screen (AID 1100); details: small-molecule microarray, higher = more signal
[4] = change in splice reporter luminescence, either direction, cell-based, HEK293, spliceosome inhibition project, primary screen (AID 1101); details: HEK293 splicing luciferase reporter, 24 h, higher = more signal, called active from +8 up or from −8 down;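 also: HEK293 cells carrying a splicing-competent luciferase reporter gene; test concentration not given here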
[5] = target: Fibroblast growth factor 10 (Homo sapiens) (UniProt O15520); test: compounds binding fibroblast growth factor 10 – biochemical, small-molecule microarray, 635 nm fluorescence, primary screen (AID 1102); details: FGF10 binding, fluorescence 635 nm, higher = more signal
[6] = test system: glycogen synthase kinase-3 (GSK3A per assay name; protocol says GSK3B); test: compounds binding glycogen synthase kinase-3 – biochemical, small-molecule microarray, 635 nm fluorescence, GSK3A, primary screen (AID 1103); details: fluorescence 635 nm, higher = more signal; also: the record names both GSK3A and GSK3B
[7] = target: Epidermal growth factor receptor (Homo sapiens) (UniProt P00533); test: compounds binding epidermal growth factor receptor – biochemical, small-molecule microarray, 635 nm fluorescence, primary screen (AID 1104); details: EGFR binding, higher = more signal;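 also: score merges 667 nm emission intensity with spot signal to noise over triplicate slides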
[8] = target: Follistatin-related protein 3 (Homo sapiens) (UniProt O95633); test: compounds binding follistatin-related protein 3 – biochemical, small-molecule microarray, 635 nm fluorescence, primary screen (AID 1105); details: FSTL3 binding, higher = more signal;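 also: score merges emission near 667 nm and signal to noise per printed spot across three slides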
[9] = target: Dickkopf-related protein 1 (Homo sapiens) (UniProt O94907); test: small molecules binding DKK1 protein – biochemical, small-molecule microarray, 635 nm fluorescence scan, primary screen (AID 1106); details: higher = more signal;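 also: score merges emission near 667 nm with signal to noise over three replicate slides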
[10] = test system: Inhibin beta A chain (activin A); test: small molecules binding activin A – biochemical, small-molecule microarray, 635 nm fluorescence scan, primary screen (AID 1107); details: INHBA, higher = more signal;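 also: mouse activin A protein probed at 4.33 µg/mL on printed slides; score merges bound-protein fluorescence near 667 nm with spot signal-to-noise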
[11] = test system: Human papillomavirus type 1a protein E7 (residues 44-93); test: small molecules binding HPV E7 44-93 – biochemical, small-molecule microarray, residues 44-93, 635 nm fluorescence, primary screen (AID 1108); details: fluorescence 635 nm, higher = more signal;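 also: E7 fragment applied at 1 µg/mL in TBST for 1 h at 4 C; score combines spot fluorescence with its signal to noise ratio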
[12] = hepatitis C replication reporter changes, two-sided – Huh7 cells, luciferase reporter, HCV replication inhibitor project, primary screen (AID 1109); details: Huh7 HCV replicon luciferase reporter, 48 h; higher = more signal;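 also: huh7 hepatoma cells harbouring a luciferase neomycin HCV replicon reporter; luciferase luminescence as measure of HCV replicon replication; test concentration not given here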
[13] = target: Left-right determination factor 2 (Homo sapiens) (UniProt O00292); test: small molecules binding LEFTY2 protein – biochemical, small-molecule microarray, 635 nm fluorescence scan, primary screen (AID 1110); details: higher = more signal
[14] = target: Calmodulin-1 (Homo sapiens) (UniProt P0DP23); test: small molecules binding calmodulin-1 with EGTA – biochemical, small-molecule microarray, Cy5-labelled CALM1, profiling panel (AID 1111); details: Cy5-CALM1 binding fluorescence, higher = more signal;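 also: labelled calmodulin applied in Tris saline Tween buffer holding calcium plus EGTA and DTT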
[15] = target: Calmodulin-1 (Homo sapiens) (UniProt P0DP23); test: small molecules binding Ca-loaded calmodulin-1 – biochemical, small-molecule microarray, Cy5-labelled CALM1, plus calcium, artefact control for SMM control-protein annotation, profiling panel (AID 1112); details: Cy5-CALM1 binding fluorescence, higher = more signal;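 also: score merges spot fluorescence with signal to noise from triplicate slides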
[16] = probe aWnt5a binding to arrayed compounds – biochemical, biotinylated probe, 635/667 nm fluorescence, primary screen (AID 1113); details: small-molecule microarray, higher = more signal;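 also: score merges 667 nm fluorescence intensity with signal-to-noise per printed feature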
[17] = probe aShh binding to arrayed compounds – biochemical, biotinylated probe, 635/667 nm fluorescence, primary screen (AID 1114); details: small-molecule microarray, higher = more signal;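 also: probe is biotin-labelled aShh protein from a stem cell growth factor screen; measures binding of labelled protein to compounds printed on the slide; score merges feature fluorescence at 667 nm with signal-to-noise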
[18] = probe aNog binding to arrayed compounds – biochemical, biotinylated probe, 635/667 nm fluorescence, primary screen (AID 1115); details: small-molecule microarray, higher = more signal;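 also: probe is biotinylated aNog protein used at 0.15 µg/mL for 1 h at 4 C; z-score combines 667 nm fluorescence of each spot with its signal to noise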
[19] = target: Torsin-1A-interacting protein 1 (Homo sapiens) (UniProt Q5JTV8); test: compound microarray binding of lysate hLAP1 – cell lysate, small-molecule microarray, COS7 lysate, 635/667 nm fluorescence, primary screen (AID 1116); details: 635 nm fluorescence, higher = more signal
[20] = target: Alpha-bungarotoxin (Bungarus multicinctus) (UniProt P60615); test: compounds binding labelled alpha-BTX control protein – biochemical, small-molecule microarray, Alexa647 label, 635/667 nm fluorescence, artefact control for SMM control protein annotation, profiling panel (AID 1117); details: alpha-BTX-A647 binding fluorescence, higher = more signal
Alpha-bungarotoxin (Bungarus multicinctus), sequence (P60615 whole entry, looked up): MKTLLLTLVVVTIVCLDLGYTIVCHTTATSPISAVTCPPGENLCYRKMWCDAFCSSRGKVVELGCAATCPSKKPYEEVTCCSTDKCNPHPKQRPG

Torsin-1A-interacting protein 1 (Homo sapiens), sequence (Q5JTV8 whole entry, looked up): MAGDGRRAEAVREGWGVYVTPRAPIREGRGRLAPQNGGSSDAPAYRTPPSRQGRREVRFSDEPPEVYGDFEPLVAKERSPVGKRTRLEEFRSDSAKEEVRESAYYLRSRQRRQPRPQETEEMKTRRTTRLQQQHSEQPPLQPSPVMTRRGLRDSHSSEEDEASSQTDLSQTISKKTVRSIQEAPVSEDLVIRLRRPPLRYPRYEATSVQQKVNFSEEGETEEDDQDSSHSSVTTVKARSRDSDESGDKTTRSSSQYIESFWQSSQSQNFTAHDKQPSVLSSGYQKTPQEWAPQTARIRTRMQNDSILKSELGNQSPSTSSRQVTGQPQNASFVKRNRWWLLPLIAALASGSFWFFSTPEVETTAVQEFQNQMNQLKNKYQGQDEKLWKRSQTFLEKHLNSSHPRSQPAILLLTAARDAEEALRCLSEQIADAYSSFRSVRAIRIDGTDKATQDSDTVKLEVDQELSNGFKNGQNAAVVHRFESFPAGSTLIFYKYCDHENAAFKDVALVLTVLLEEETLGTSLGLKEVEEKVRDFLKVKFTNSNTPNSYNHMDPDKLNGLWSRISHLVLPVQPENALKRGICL
Epidermal growth factor receptor (Homo sapiens), sequence (P00533 whole entry, looked up): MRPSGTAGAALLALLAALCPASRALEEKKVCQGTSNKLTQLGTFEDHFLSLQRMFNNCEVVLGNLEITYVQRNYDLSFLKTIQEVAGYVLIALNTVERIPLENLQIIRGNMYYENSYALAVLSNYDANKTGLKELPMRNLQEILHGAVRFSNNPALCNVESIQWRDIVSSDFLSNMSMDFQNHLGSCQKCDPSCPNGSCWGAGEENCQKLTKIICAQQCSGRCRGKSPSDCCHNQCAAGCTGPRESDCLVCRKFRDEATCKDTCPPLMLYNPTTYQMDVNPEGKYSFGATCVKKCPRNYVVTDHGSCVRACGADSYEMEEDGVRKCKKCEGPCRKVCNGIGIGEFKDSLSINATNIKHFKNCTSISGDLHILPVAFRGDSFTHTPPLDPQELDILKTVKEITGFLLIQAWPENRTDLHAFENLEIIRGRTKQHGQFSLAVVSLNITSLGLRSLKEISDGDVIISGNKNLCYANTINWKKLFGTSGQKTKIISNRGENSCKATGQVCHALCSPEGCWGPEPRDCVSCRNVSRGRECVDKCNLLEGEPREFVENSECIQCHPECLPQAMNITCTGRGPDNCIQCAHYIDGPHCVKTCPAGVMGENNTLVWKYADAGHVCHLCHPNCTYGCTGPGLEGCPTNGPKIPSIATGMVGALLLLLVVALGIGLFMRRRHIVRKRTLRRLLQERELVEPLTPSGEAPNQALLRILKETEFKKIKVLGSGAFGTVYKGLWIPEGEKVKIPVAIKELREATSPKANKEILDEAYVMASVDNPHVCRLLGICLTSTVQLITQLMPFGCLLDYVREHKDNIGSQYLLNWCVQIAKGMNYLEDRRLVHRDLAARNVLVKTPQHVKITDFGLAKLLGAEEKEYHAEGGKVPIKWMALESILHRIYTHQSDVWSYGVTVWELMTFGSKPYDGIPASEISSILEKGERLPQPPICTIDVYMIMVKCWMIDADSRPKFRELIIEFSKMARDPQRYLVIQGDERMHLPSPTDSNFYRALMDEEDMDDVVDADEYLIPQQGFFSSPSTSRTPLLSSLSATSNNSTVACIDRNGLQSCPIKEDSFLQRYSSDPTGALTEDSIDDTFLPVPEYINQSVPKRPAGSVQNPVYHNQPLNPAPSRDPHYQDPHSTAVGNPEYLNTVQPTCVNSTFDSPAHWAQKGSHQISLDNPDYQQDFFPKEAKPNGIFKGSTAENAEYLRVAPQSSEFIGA
Dickkopf-related protein 1 (Homo sapiens), sequence (O94907 whole entry, looked up): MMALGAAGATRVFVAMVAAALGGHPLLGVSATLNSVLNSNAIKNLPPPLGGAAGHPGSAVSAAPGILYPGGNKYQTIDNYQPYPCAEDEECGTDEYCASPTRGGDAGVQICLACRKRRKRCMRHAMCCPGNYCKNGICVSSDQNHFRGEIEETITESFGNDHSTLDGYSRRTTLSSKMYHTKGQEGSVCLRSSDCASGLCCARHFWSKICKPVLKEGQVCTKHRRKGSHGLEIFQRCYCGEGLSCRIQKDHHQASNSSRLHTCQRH
Follistatin-related protein 3 (Homo sapiens), sequence (O95633 whole entry, looked up): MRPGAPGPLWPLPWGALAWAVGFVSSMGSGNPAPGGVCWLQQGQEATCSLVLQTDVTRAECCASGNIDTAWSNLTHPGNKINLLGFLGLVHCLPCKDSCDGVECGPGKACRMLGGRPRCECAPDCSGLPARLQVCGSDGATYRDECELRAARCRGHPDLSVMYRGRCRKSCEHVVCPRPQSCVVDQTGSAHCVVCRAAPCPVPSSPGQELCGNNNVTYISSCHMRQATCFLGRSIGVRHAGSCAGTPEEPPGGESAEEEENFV
Fibroblast growth factor 10 (Homo sapiens), sequence (O15520 whole entry, looked up): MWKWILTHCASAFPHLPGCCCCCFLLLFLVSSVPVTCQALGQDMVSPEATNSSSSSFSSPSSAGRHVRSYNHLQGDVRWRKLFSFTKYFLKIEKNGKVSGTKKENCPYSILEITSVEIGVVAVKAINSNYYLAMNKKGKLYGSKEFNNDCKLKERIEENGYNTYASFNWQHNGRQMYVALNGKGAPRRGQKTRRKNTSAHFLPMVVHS
Left-right determination factor 2 (Homo sapiens), sequence (O00292 whole entry, looked up): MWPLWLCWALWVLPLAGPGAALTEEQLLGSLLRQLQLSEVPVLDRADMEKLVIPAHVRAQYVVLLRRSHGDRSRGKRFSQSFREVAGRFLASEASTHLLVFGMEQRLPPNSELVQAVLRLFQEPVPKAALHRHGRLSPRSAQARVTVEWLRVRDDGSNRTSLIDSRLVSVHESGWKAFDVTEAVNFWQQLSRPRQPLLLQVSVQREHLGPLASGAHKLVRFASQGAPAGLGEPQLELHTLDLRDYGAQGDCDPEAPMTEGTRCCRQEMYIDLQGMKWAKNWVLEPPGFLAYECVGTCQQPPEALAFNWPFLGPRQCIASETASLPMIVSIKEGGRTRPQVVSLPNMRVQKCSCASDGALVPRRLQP

SMILES | composite z-score [1] | composite z-score [2] | composite z-score [3] | z-score [4] | composite z-score [5] | composite z-score [6] | composite z-score [7] | composite z-score [8] | composite z-score [9] | composite z-score [10] | composite z-score [11] | z-score [12] | composite z-score [13] | composite z-score [14] | composite z-score [15] | composite z-score [16] | composite z-score [17] | composite z-score [18] | composite z-score [19] | composite z-score [20]
COC(=O)C(CC#Cc1ccc2c(c1)[C@]1(C(=O)N2)[C@H](c2ccc(OCCO)cc2)N2[C@H](c3ccccc3)[C@H](c3ccccc3)OC(=O)[C@H]2[C@@H]1C(=O)N1CCc2cc(OC)c(OC)cc2C1)C(=O)OC | 1.47 | 0.508 | 0.381 | -0.369 (inactive) | 1.4 | 1.32 | 0.485 | 1.41 | 0.506 | 1.18 | 1.4 | -1.01 | 0.459 | 1.66 | 0.236 | 0.296 | 0.191 | -0.422 | 1.58 | 1.77
C=CC[C@@]12N=C(c3ccc(OCCCO)cc3)O[C@@H]1c1ccccc1N(C)C2=O | 1.13 | 0.178 | 0.899 | -0.933 (inactive) | 1.38 | 1.32 | 0.166 | 0.964 | 0.498 | 1.1 | 1.16 | -1.56 | 0.0838 | 0.422 | -0.206 | 0.14 | 0.547 | -0.621 | -0.0062 | 1.21
COCCOC(=O)N1C(=O)[C@@]2(c3ccccc31)[C@H](c1ccccc1OCCO)N1[C@H](c3ccccc3)[C@H](c3ccccc3)OC(=O)[C@H]1[C@@H]2C(=O)N1CCN(c2ncccn2)CC1 | 1.21 | 0.386 | 0.72 | -0.869 (inactive) | 0.357 | 0.852 | 0.792 | 0.555 | 0.471 | -0.0468 | 0.771 | -2.73 | 0.567 | 1.69 | 0.614 | -0.096 | 0.199 | 0.441 | 1.24 | 1.46
Cc1ccc(S[C@]2(C(=O)O)CC(=O)N(C(C)C)[C@@H]2c2ccc(CO)cc2I)cc1 | 1.33 | 0.831 | 1.18 | -2.55 (inactive) | 0.0877 | 0.511 | -0.645 | 0.315 | -0.27 | 1.33 | 0.506 | -1.31 | -0.195 | 1.75 | 0.845 | 0.0611 | 0.111 | 1.65 | 0.836 | 1.18
CN(C)C(=O)[C@@]1(CCS(=O)(=O)c2ccccc2)COC(c2ccc(OCCCO)cc2)=N1 | 0.656 | 0.476 | 0.977 | -0.824 (inactive) | 0.314 | 0.476 | 0.0041 | -0.448 | -0.471 | 1.04 | 1.31 | -2.25 | 0.149 | 0.614 | -0.429 | -0.154 | 0.414 | -0.288 | 2.75 | 0.301
